Results taken from PubChem BioAssay AID1508600 (Functional Genomics Laboratory (NCATS/FGL), 2020).
Among all 53,000 sequences or so, about 3,700 (7%) were called active.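 Rule for the calls: active = gene knockdowns whose robust z-score for IL-1 alpha signal is at least 2 or at most -2, so actives lie on both sides; inactive = the rest.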 Shown is part of a subset that was picked to be rich in actives.

Experiment: Components of the Cytosolic LPS Sensing Pathway: Gene Identification via Genome-wide siRNA Screen;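 note: robust z of the log signal after scaling to non-targeting control siRNA wells of the plate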
Settings: RAW264.7 macrophages, IL-1a HTRF, actives lie on both sides, screened at 100 nM (by protocol), cells primed 5 h with Pam3CSK4 first
Method in brief: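 Using IL-1a HTRF as read-out, the screen measured release from RAW264.7 cells after 48h siRNA knockdown (100 nM), 5 h Pam3CSK4 priming and 24 h cytosolic LipidA. Values were expressed relative to negative-control wells as robust z-scores.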

Sequence | z-score
GGAGUACAUUGUGAAUGUUTT against Tnr | -1.44 (inactive)
GGACUCAUAUCCUUACAUATT against AI854703 | -0.0584 (inactive)
GGACAAUAUCAGAAAGAGUTT against Purg | 1.13 (inactive)
GGUUCUUGGGCACCAUUAUTT against Olfr786 | 0.742 (inactive)
GGUAGAUAACCUGAUUUAUTT against Slc7a6 | 2.22 (active)
GGUACUUCACAAUGGACAGTT against Zcchc9 | 0.951 (inactive)
GCUCAUCUCCUUGAAUUCATT against Agbl5 | 0.31 (inactive)
CCUUCUAUUCACUUUACCATT against Vmn1r87 | -0.907 (inactive)
GGAACUGGAUCAAGAAUUUTT against Hhat | 0.0393 (inactive)
GGAUCACACUAGUAUUUUCTT against Sertad2 | -0.923 (inactive)
GGGAGAUGUAUGCUUGCUCTT against Evi2a | 0.934 (inactive)
GGUUCCCUUUUUCAUCUAATT against 4632433K11Rik | 3.08 (active)
CCAGUAUUUGAGAAUUCUGTT against Gm4788 | -0.763 (inactive)
GGUUUCUUAGAUUAGCUAGTT against Map3k12 | 0.445 (inactive)
GGUUUAAUUCUUGUCUUGUTT against Pvt1 | -0.928 (inactive)
CCGAAUCUGUCGUCAAGGUTT against Trem3 | 0.552 (inactive)
GGACACAGAAAAAGUUGAATT against Tbc1d4 | -0.0174 (inactive)
GGUCAUUGGUAGGUCCACUTT against Rusc2 | 0.338 (inactive)
GGUAUCAAGGUGAAGUUGATT against Septin1 | 0.776 (inactive)
GGUGACAUGGAUGUAGCAATT against Fcsk | 1.18 (inactive)
GGCAUAGUUGCUGUUCUCUTT against Slc9a9 | -0.871 (inactive)
GGAGGUAGGAAUAUGACUUTT against Klrb1c | 0.0825 (inactive)

Sequence | z-score
GGCCUUCGAAAUAAUUCUGTT against Ppp1r14d | -0.605 (inactive)
GGAAAGCUUCAAAAUGGUGTT against Foxj2 | -1.26 (inactive)
GGGAGAACACAUCUACUGATT against Slamf6 | -1.17 (inactive)
GGCAGUGGUUAAAGGUUCCTT against Lrp6 | 2.27 (active)
GGCCAGACACAGGUAGACATT against B9d2 | -1.85 (inactive)
GGUUGGUUCUUACUUGAAATT against Mindy3 | 0.613 (inactive)
GCCAACCUGAAACCAUCUATT against Ptprg | 0.0567 (inactive)
GGCUUUGAACAGGAAAGACTT against Ube2z | -0.417 (inactive)
GCUUUUGAUCCACAGAUUUTT against Prss33 | 0.372 (inactive)
GGACCCAAAUCUUUUUAGATT against Wac | -1.03 (inactive)
GGGAAAGUUAAUAUCAAGATT against Ephb4 | 0.185 (inactive)
CCAUCUUGGGUUCUGGUCATT against Zc3h4 | -0.204 (inactive)
GGAUGUCUCGGAACUAAGGTT against Med28 | -0.571 (inactive)
GCCUUUGCACAGUUUGGACTT against BC002059 | -1.13 (inactive)
GGUAGAAGAGUCUGAUCAUTT against Sfrp1 | -0.0589 (inactive)
CCUUAAGCAGAGUUCAAAGTT against Timm22 | 0.197 (inactive)
GGGCAAAGACAGUAUUCAATT against B530045E10Rik | 0.4 (inactive)
CGCAGUGAUUAUGACCUCCTT against Thegl | -2.34 (active)
CCCGGGUUGGGUGUACAUUTT against Sds | 3.62 (active)
GGCAAAUUCUGGAUCUGCUTT against Marf1 | -0.267 (inactive)
CGAGCUCAGGCCUAUUAAATT against Cdh12 | 3.39 (active)
CCUAGACAAUACUUGCCUGTT against Gpr180 | 0.873 (inactive)

Sequence | z-score
CCCUGACCUUGUGGUAGAATT against Aspdh | -0.165 (inactive)
GGAUUACGCAGAUUCCAUUTT against Rab22a | -0.474 (inactive)
GGAACAAAUCCUGGAACUGTT against Zfp449 | 1.15 (inactive)
CCUGAGACCGAAUUUUACCTT against Cer1 | -0.209 (inactive)
GGGUUGUGGCUGCUACUAUTT against Pira2 | 2.18 (active)
GGUAACCAUGAUGAUGACATT against Tmem38b | -2.05 (active)
GGCAUCUUAUUUCUUGUUATT against Tbkbp1 | -0.56 (inactive)
GGCCCAAGGAUCAAUUUAUTT against Zup1 | 0.914 (inactive)
CCAAAUGACUAGCACCAGUTT against Arl5c | -2.22 (active)
GGCCAUUGAGCUCAACCCUTT against Sgta | -1.88 (inactive)
GGGCUAAAUUAAGCUUCUATT against Sowahd | -0.707 (inactive)
GGAUAUGAAACAAUAACAGTT against Arid5b | -0.349 (inactive)
CCUGCUUAGGACCAUCGACTT against Lrrn2 | -0.0914 (inactive)
CCAAGCCUCCAAUGGUCAGTT against Stat6 | -0.623 (inactive)
GCACUGCAUAUUCCGCACUTT against Nubp2 | 1.4 (inactive)
GGCCUUGAUGGUGAAGAUGTT against Vstm4 | -1.79 (inactive)
GGACAAAAACAAACAUGAGTT against Vwa3a | -0.665 (inactive)
GCAACAAAUCAGAUUUGACTT against Dhdh | 0.246 (inactive)
CGUGCUGUAUGGCAAAGUUTT against Bst1 | 0.563 (inactive)
GGUCACUGUUAGUUAUUAATT against Tcerg1l | 0.954 (inactive)
CCUCCUCUCUGUUUUCUACTT against Olfr699 | -1.16 (inactive)
GGGCGACUUAUUUUUUGUUTT against Zfp111 | 0.333 (inactive)

Sequence | z-score
CCUCAGAACAAAUGAAAAUTT against Nlk | -0.62 (inactive)
GGAAUGGAACACAAAUAGCTT against Kdelr2 | 0.191 (inactive)
CCUUAAUUGGGUUGAAUUCTT against Olfr878 | 2.44 (active)
CGACACACCUAGCUAAACCTT against Dgkeos | -1.98 (inactive)
GGAUUCACUAGCAUUGUAGTT against Guca1b | -0.725 (inactive)
GCCGAGAGGGAUGUGUAUATT against Psmb1 | -2.54 (active)
GCAGUUACUUAUCAUCUGGTT against Inca1 | 0.00859 (inactive)
AAUAGACUGGUACUCUCUGTT against Olfr476 | 1.08 (inactive)
CGUUGCUGACUGCUAUGAATT against Tmprss13 | -1.22 (inactive)
GGAAGGUAAAUGUCUGCUCTT against Selenok | 0.289 (inactive)
GGUGAGACAGAUAAAGUUCTT against Olfr1124 | 1.15 (inactive)
GCGAUCCUGACUUGUUCAATT against Kdm6b | 2.27 (active)
GGAUAAUUCACAGUUCAAATT against Tlk1 | 1.14 (inactive)
GGAUCAAUUGACCACAAACTT against Magi3 | 0.164 (inactive)
GGACAUAAAAGUGUCUCGATT against Cldn13 | 0.16 (inactive)
GGUUAAGACCUUAAACAGATT against Prl4a1 | 0.0572 (inactive)
GCAACUAUGAACAAGAAUCTT against Grm3 | -0.0322 (inactive)
GGAGAAAUAAAUGACUUGCTT against Zswim2 | -0.762 (inactive)
GGCAGUCAUUACCUAUCAGTT against Atp7b | -0.271 (inactive)
GCAUGUGACUCCAUAUAAATT against Cldn15 | -0.117 (inactive)
GGUUAGCCAGCUGAAUCAATT against Cxxc4 | 1.89 (inactive)
CCAUGUCAAUAUAGCUGUCTT against Igfbpl1 | 2.25 (active)

Sequence | z-score
CCUGUAACCUUGCUUAAUGTT against Hoxc6 | 0.0208 (inactive)
GGAAAGUGCAUCAUAGACATT against Thrb | 0.153 (inactive)
GGAGUUUCAAGAAAAAAGGTT against Map3k21 | 1.08 (inactive)
CGGUGUUUGAAAUCGUGCATT against Dgcr6 | 0.533 (inactive)
GGAGAUUCUCCAUAACCUGTT against Rnf135 | 2.29 (active)
GCUCUACCCAAUCAAGACCTT against Asb14 | 0.31 (inactive)
GGAUUAUGGACCUCUUGGUTT against 4930595M18Rik | 0.554 (inactive)
GGAUGACCUCAUGCUUAUUTT against Prss37 | -2.31 (active)
GGUCUUUAGCAAAUUGUUCTT against Lrrc6 | 2.02 (active)
GGAAGUGGCCUUAAAGUAUTT against Arhgef37 | -1.67 (inactive)
GGCCAUCAGAGUCAACUGUTT against Immt | -0.285 (inactive)
GGAAAAUGAUAGCAGACAUTT against Zfp810 | -1.72 (inactive)
CCAAUGUUGGCAUUAUGUUTT against Fah | -0.354 (inactive)
GCCUUACUGACUCGUGUCCTT against Ccp110 | -2.33 (active)
GCCUCUUAAUUUUAAGCUGTT against Gpr82 | -0.505 (inactive)
GCUUCAGUAUUUAUUUGCUTT against Usp28 | 2.27 (active)
GGUAACUGUUACACAAAUCTT against Tmem161b | -0.291 (inactive)
GGAAGAACUUGACCCAGAGTT against Pex16 | 1.31 (inactive)
GGCUGGUACAAAGUUUUAGTT against Mpv17 | 2.55 (active)
